Among all 16,000 compounds or so, about 5,100 (32%) were called active. Not shown: some 25% with an inconclusive outcome. Some of the results follow. A number with no mark means an inactive call. The call rests on the fitted dose curve; in most records, active means well fitted curve in the direction sought with a large enough effect; inconclusive means small, poorly fitted or top-dose-only effect, or effect the other way; inactive means no such curve, though single readings can be large or run the other way.
target: Cytochrome P450 3A4 (Homo sapiens) (UniProt P08684); experiment: Cytochrome panel assay with activity outcomes; settings: recombinant CYP, pro-luciferin dealkylation, luminescence, p450-cyp3a4; series mostly up to 57.1 µM
On the % scale 0 is the no-effect control and ±100 the full control effect.

Sequence of Cytochrome P450 3A4 (Homo sapiens) (P08684 whole entry, looked up): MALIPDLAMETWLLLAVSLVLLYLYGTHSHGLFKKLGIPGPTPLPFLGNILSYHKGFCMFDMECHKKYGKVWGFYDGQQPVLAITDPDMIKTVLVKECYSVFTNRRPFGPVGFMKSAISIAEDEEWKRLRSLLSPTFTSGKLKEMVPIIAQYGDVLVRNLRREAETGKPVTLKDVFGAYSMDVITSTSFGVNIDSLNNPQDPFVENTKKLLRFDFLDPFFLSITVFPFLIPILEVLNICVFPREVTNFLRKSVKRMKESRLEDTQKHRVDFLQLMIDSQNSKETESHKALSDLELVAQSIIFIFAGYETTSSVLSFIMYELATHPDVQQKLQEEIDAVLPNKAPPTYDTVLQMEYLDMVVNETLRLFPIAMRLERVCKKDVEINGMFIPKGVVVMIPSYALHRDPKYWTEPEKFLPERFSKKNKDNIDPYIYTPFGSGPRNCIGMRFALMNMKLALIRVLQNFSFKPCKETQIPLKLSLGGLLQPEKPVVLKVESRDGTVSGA

SMILES	AC50	activity, negative = inhibition
Cc1c(C#N)c(=O)oc2ccc3ccccc3c12	3.55 µM (active)	
N#CC1=C(N)OC2=C(C(=O)CCC2)C12CCC1(CC2)OCCO1	inactive	
CCNC(=S)N1CC(C)OC(C)C1 (stereo not given)	inactive	
COc1cc(/C=N/NC(=O)c2cccnc2)ccc1OC(=O)c1ccco1	14.1 µM (active)	
Cc1cc(C)n2nc(SCc3cc(=O)oc4ccc5ccccc5c34)nc2n1	2.24 µM (active)	
Cc1cccc(NC(=O)C23CCC(C)(C2Br)C3(C)C)c1 (stereo not given)	12.6 µM (active)	
C=CCn1c(Cc2ccc(OC)cc2)nnc1SCC(=O)c1cccc([N+](=O)[O-])c1	1.41 µM (active)	
COCC(=O)N1CCC2(CCCN(Cc3ccccc3OC)C2)CC1	inactive	
CC(N)=NCCCC[C@H](N)C(=O)O	inactive	
COc1ccc(-c2ccc3c(n2)CCCN3C[C@H](O)CN2CCCc3nc(-c4ccc(Br)cc4)ccc32)cc1		-28.9% [at 11.4 µM]
Cc1ccccc1-c1cc(C(=O)Nc2nc3c(s2)CCCC3)c2ccccc2n1	3.16 µM (active)	
O=C1C(Cc2ccccc2)C(c2ccccc2)N1c1ccccc1 (stereo not given)	inactive	
COc1cnc(-c2ccccn2)nc1Sc1c(Cl)cccc1Cl	inactive	
CCOC(=O)Cc1cc(=O)n2[nH]c(C)c(C#N)c2n1	inactive	
COC(=O)C1=C(C)NC2=C(C(=O)CCC2)C1c1cn(Cc2ccc(Cl)cc2Cl)nc1-c1ccccc1 (stereo not given)	2.51 µM (active)	
Cc1ccc(Cl)cc1N1CCN(S(=O)(=O)c2ccc3c(c2)OCCO3)CC1	inactive	
C=C[C@H](N)CCC(=O)O	inactive	
CC(NC(=O)OCc1ccccc1)C(=O)NCC1CCCO1 (stereo not given)	inactive	
COc1cccc(NC(=O)CSc2nc3ccccc3cc2Cc2ccccc2)c1	3.55 µM (active)	
CC(=O)[C@H]([C@@H](c1ccccc1)N1CCOCC1)N1CCOCC1		-29.9% [at 11.4 µM]

SMILES	AC50	activity, negative = inhibition
Cc1nnc(SCC(=O)N2CC(=O)Nc3ccccc32)n1Cc1ccccc1	7.94 µM (active)	
NC[C@@H]1O[C@H](O[C@@H]2[C@H](O[C@@H]3O[C@H](CO)[C@@H](COC[C@H]4O[C@@H](CN)[C@@H](O)[C@@H](O)[C@@H]4N)[C@@H]3O)[C@@H](O)[C@@H](N)C[C@H]2N)[C@@H](N)[C@H](O)[C@@H]1O		-8.73% [at 25.6 µM]
C=CCn1c(SCC(=O)Nc2c(C)n(C)n(-c3ccccc3)c2=O)nc2sc(C)c(-c3ccccc3)c2c1=O	2.51 µM (active)	
CO/N=C\c1ccc(C(=O)N2[C@H](c3ccc(C)cc3)[C@@H](C)CC[C@H]2C(=O)OC)cc1	3.16 µM (active)	
COc1cccc(-c2cc(N(C)Cc3ccco3)ncn2)c1	25.1 µM (active)	
O=c1[nH][nH]c(=S)c(=O)[nH]1		-14.1% [at 11.4 µM]
CCC(C)(C)N=C(NC#N)Nc1cccnc1	5.01 µM (active)	
CC[N+](C)(C)c1cccc(O)c1	inactive	
COc1ccc(-c2cc(C(F)(F)F)nc(NCc3cccnc3)n2)cc1	4.47 µM (active)	
CNc1ncnc2ccc(-c3ccccc3CN(C)C)cc12	7.94 µM (active)	
COc1ccc(CNc2ccnc(-c3ccccc3C(F)(F)F)n2)c(OC)c1	3.16 µM (active)	
COC(=O)/C=C/CSC1=N/C(=C/c2ccc(-n3cncn3)cc2)C(=O)N1	2 µM (active)	
CC1=N/C(=C\c2ccc([N+](=O)[O-])cc2)C(=O)N1c1ccc(Cl)cc1	inactive	
COc1ccc(CCn2c(=N)c(C(=O)NCc3ccco3)cc3c(=O)n4ccccc4nc32)cc1	14.1 µM (active)	
CC(C)C(NC(=O)C1CCCCC1)C(=O)NC1CCN(Cc2ccccc2)CC1 (stereo not given)	inactive	
O=C(O)c1cc2ccccc2c(Cc2cc3ccccc3c(C(=O)O)c2O)c1O (tested in a mixture with another compound)	inactive	
COc1ccc(C(=O)O/N=C/c2ccc(S(=O)c3ccc(Cl)cc3)nc2)cc1 (stereo not given)	inactive	
COc1ccc(OC)c(NC(=O)C(CC(=O)O)NCc2ccco2)c1 (stereo not given)	inactive	
CN(C)c1ccc(-c2nc3n(n2)C(c2cccnc2)C2=C(CC(C)(C)CC2=O)N3)cc1 (stereo not given)	2.24 µM (active)	
CCCCc1ccc(-c2csc(/C(C#N)=C/c3ccc(C)o3)n2)cc1	12.6 µM (active)	

SMILES	AC50	activity, negative = inhibition
CO/N=C(\C(=O)N[C@@H]1C(=O)N2C(C(=O)O)=C(COC(C)=O)CS[C@@H]12)c1csc(N)n1	inactive	
CC(C)OCCCN1CN(S(=O)(=O)c2cccc(Cl)c2)c2nc3ccccc3nc21	7.94 µM (active)	
Cc1cc(OC(=O)c2ccc(Cl)cc2)cc(=O)n1C	inactive	
Cc1ccc2c(c1)[C@@H]1CN(C)CC[C@@H]1N2S(=O)(=O)c1ccc(F)cc1	2 µM (active)	
CC1(O)c2ccccc2C(=O)N1CCc1ccccc1F (stereo not given)	inactive	
COc1ccccc1CN1CC[C@@]2(CCCN(C(=O)c3cccn3C)C2)C1	12.6 µM (active)	
COc1ccc(C(=O)Nc2ccc(C(=O)OCC(=O)c3ccccc3)cc2)cc1	inactive	
COc1ccc2sc3ccccc3c(=O)c2c1OC	17.8 µM (active)	
COc1ccc(-n2c(=O)c(-c3cn(C)c4ccccc34)nc3cncnc32)cc1	20 µM (active)	
CC(=O)C1C(c2ccccc2OC(F)F)NC(=O)NC1(O)C(F)(F)F (stereo not given)	inactive	
Cc1cc(=O)[nH]c(-n2[nH]c3c(c2=O)CCCC3)n1	inactive	
C=Cc1c(C)c2cc3[nH]c(cc4nc(cc5nc(cc1[nH]2)C(C)=C5CCC(=O)O)C(CCC(=O)O)=C4C)c(C)c3C=C	inactive	
Cc1ccc(/C=N\Nc2nc3ccc(Cl)cc3[nH]2)o1	8.91 µM (active)	
NCCSc1nc(-c2ccccc2)c(-c2ccccc2)o1		-23.1% [at 11.4 µM]
O=C(CSc1nc2ccccc2s1)Nc1nccs1	10 µM (active)	
CC(C)Oc1ccc(C2CC(=O)NC3=C2C(=O)CCC3)cc1 (stereo not given)	inactive	
O=C(O)c1cc2cc(Cl)ccc2oc1=O	inactive	
CCCCCCCCCCCCC(=O)N1CCCC[C@H]1CNC(=O)[C@@H](N)CCCCN	inactive	
CCOc1ccc(NC(=O)C(=O)NCC2CCCN2CC)cc1 (stereo not given)	inactive	
Cc1ccc(NC(=O)CCC(=O)NNS(=O)(=O)c2ccccc2)c(C)c1		21.8% [at 2.29 µM]

From PubChem BioAssay AID1851 (National Center for Advancing Translational Sciences (NCATS), 2009)
